biological target: Focal adhesion kinase 1 (Homo sapiens) (UniProt Q05397); settings: at 1 µM
Sequence (Q05397 2-1052 limits assumed): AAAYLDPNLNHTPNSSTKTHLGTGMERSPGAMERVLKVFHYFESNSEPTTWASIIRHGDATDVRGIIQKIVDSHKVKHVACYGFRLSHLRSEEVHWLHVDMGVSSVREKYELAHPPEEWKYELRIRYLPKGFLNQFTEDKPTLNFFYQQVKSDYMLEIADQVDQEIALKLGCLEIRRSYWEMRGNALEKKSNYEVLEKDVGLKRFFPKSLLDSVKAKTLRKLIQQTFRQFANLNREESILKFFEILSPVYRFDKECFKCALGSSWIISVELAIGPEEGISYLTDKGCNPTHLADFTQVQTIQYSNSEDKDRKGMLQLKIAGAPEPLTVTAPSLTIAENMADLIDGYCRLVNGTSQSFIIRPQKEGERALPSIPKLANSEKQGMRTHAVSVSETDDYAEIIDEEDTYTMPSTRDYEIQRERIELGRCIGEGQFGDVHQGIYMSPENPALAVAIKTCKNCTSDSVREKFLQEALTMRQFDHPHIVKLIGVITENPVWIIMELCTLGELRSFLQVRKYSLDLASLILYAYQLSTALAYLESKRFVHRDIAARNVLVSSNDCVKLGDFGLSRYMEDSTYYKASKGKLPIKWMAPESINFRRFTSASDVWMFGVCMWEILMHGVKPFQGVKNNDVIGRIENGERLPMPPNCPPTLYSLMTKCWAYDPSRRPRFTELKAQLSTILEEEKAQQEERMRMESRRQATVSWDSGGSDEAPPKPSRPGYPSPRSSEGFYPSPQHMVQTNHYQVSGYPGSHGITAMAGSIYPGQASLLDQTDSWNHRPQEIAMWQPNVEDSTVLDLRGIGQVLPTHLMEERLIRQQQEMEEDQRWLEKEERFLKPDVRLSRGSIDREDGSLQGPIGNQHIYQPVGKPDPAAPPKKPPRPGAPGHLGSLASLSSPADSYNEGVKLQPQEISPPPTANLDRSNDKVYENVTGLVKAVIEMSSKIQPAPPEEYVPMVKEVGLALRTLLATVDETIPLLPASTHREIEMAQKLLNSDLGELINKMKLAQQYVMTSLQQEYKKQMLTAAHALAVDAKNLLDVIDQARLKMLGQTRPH

Row | Structure (SMILES) | residual activity [%]
1 | CC(C)(C)n1nc(Cc2cccc3ccccc23)c2c(N)ncnc21 | 122
2 | COc1cc2ncnc(Nc3cccc(Cl)c3)c2cc1OC | 146
3 | O=C1C(Cl)=C(N2C(=O)CCC2=O)C(=O)c2ccccc21 | 93
4 | O=C1Nc2ccc(Cl)cc2/C1=C/c1cc(Cl)c(O)c(Cl)c1 | 115
5 | COc1cc2nccc(Oc3ccc(NC(=O)Nc4cc(C)on4)c(Cl)c3)c2cc1OC | 96
6 | O=C1Cc2c([nH]c3ccc(Br)cc23)-c2ccccc2N1 | 82
7 | Nc1ncnc2c1c(-c1ccc(Oc3ccccc3)cc1)cn2C1CCCC1 | 116
8 | COc1ccc(-c2cnc3c(-c4ccsc4)cnn3c2)cc1 | 141
9 | COc1ccc(COc2ccc(Cc3cnc(N)nc3N)cc2OC)cc1 | 115
10 | O=C(O)/C=C/c1cc(Br)c(Br)c(Br)c1Br | 98
11 | O=C(CCCc1ccc(-c2ccccc2F)cc1)Nc1ccc(O)cc1 | 105
12 | Nc1ncnc2c1cnn2-c1ccccc1 | 137
13 | O=C1NC(=O)c2c1c1c3ccccc3[nH]c1n1cncc21 | 57
14 | CC(C)[C@H](CO)Nc1nc(Nc2cc(N)cc(Cl)c2)c2ncn(C(C)C)c2n1 | 42
15 | CC(C)c1nn(-c2c(Cl)cccc2Cl)c2nc(Cc3ccc(OCCO)cc3)[nH]c(=O)c12 | 109
16 | O=c1cc(N2CCNCC2)oc2c(-c3ccccc3)cccc12 | 105
17 | CN(C)S(=O)(=O)c1ccc2c(c1)/C(=C/c1cc3c([nH]1)CCCC3)C(=O)N2 | 21
18 | Nc1n[nH]c2nc3ccccc3nc12 | 97
19 | CCN(CC)CCNC(=O)c1c(C)[nH]c(/C=C2\C(=O)Nc3ccc(Cl)cc32)c1C | 15
20 | O=c1cc(N2CCOCC2)oc2c1ccc1ccccc12 | 132
21 | CCCCc1c(-c2ccc(OC)cc2)[nH]c2nccnc12 | 67
22 | Cn1c2ccccc2c2c3c(c4c5ccccc5n(CCC#N)c4c21)CNC3=O | 33
23 | NC(=O)Nc1sc(-c2ccc(F)cc2)cc1C(N)=O | 68
24 | Nc1ncnc2[nH]nc(Nc3ccc(F)cc3)c12 | 109
25 | CCCCc1c(-c2ccc(O)cc2)[nH]c2nccnc12 | 76
26 | Cn1sc(=O)n(Cc2ccccc2)c1=O | 95
